The full ranking holds about 68,000 sequences; the median of “fluorescence intensity (a.u.)” is about 9,100, and the highest 2% start at about 16,000. The sample holds the highest values, similar sequences and a random draw of the others, so the mix is not that of the screen.

Chain of OsWRKY34 (Q0JBA9 entry or part of it): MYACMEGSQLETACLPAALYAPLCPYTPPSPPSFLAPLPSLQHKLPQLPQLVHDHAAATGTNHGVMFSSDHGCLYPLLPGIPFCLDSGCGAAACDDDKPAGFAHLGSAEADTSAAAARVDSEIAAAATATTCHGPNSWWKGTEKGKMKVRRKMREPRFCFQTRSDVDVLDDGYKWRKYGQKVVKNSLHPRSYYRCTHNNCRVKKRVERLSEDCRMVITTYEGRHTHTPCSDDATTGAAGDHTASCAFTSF

This experiment addresses OsWRKY34 (Oryza sativa, UniProt Q0JBA9 1-250). Nature of the experiment: protein-binding microarray (RPBM); PBS, 2% BSA, 51.3 ng/ul salmon testes DNA, 50 uM zinc acetate, 200 nM TF, 25 C, 1 h; high values mean tight binding. The note with it: protein: recombinant; tags: N-terminal polyhistidine and DsRed monomer fusion (pET32a); label: CyDye5-dUTP incorporated in the synthesized complementary strand; 3' TTTTT single-stranded linker to array surface; dsDNA, one strand shown. An outline of the steps:
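The binding signal is fluorescence intensity per array feature (arbitrary units). Readings came from an Axon 4000B scanner after a washed, 2% BSA-blocked, double-stranded custom Agilent array had been incubated for 1 h at 25 °C with 200 nM protein and 50 µM zinc acetate. The protein was a Ni–NTA-purified transcription factor fused N-terminally to polyhistidine and DsRed, expressed in E. coli BL21-CodonPlus.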
For “ATGAGTGATTGATTTCTTGTTTATAGGAGTGGGTTGTTCACGGAGTCACCTAGTGCAG”, the binding signal is 11200 fluorescence intensity (a.u.). For the sequence “GTTGGGGAGCGGGGTGTGTGTGCCAGGCGCTCGGGCGGGGCGGAGTCACCTAGTGCAG”, the binding signal was 19500 fluorescence intensity (a.u.). The result for “CGTCGGTAGGGAGGAGGAGGAGGAGGAGGTGGTGGTGGTGCGGAGTCACCTAGTGCAG” reads 12000 fluorescence intensity (a.u.). The result for “CGCGGTGTGCCGGGGAGGGAGGTGGTGGTTGAGGTTGAGGCGGAGTCACCTAGTGCAG” reads 11700 fluorescence intensity (a.u.); that for “CCACGTAGGCGCCACGTCAGCCAAAACCGCTCTTAAAACCCGGAGTCACCTAGTGCAG”, 8110 fluorescence intensity (a.u.); that for “AATACGGTTTGGAAGGGATCTTTTTTGGTTGGTTGCACTGCGGAGTCACCTAGTGCAG”, 9650 fluorescence intensity (a.u.). The result for “TCTTGTGTACGTTGTGTGTTGTCATTGTGTGTCTGTCTTACGGAGTCACCTAGTGCAG” reads 17200 fluorescence intensity (a.u.).

Consider “AGTTATTTATTTTGTTGTGGTTTGTTTTATAGTTAAAGGTCGGAGTCACCTAGTGCAG”, for which the binding signal was 10100 fluorescence intensity (a.u.). Regarding “GGTGTGGGGCCCACCTGCAGCCTCACATCGGCACCAGCTGCGGAGTCACCTAGTGCAG”, the binding signal was 18600 fluorescence intensity (a.u.). The result for “TTAATGTATGACGCCGTTGACTTTTTAATAAACGTTTGACCGGAGTCACCTAGTGCAG” reads 40900 fluorescence intensity (a.u.).

In the case of “TGTTTGACGCCGTTGACTTTTTAGCACATGTTTGACCGTTCGGAGTCACCTAGTGCAG”, the binding signal is 43600 fluorescence intensity (a.u.). The result for “ATCCCGCTTATCCCACTTCTAATTCATTTTTTCTTTTAAACGGAGTCACCTAGTGCAG” reads 10900 fluorescence intensity (a.u.).

Regarding “CCCCATCAACCTCCTCTTCTTCTTCGCCTCGTCTCGTCTTCGGAGTCACCTAGTGCAG”, the binding signal is 9670 fluorescence intensity (a.u.). In the case of “TCTAGATTTATCCCCATTTTTGGCTGGGCCTTCTATTTAACGGAGTCACCTAGTGCAG”, the binding signal is 8720 fluorescence intensity (a.u.). The result for “TTCTATTTTACCTCTCGTCTCTCTCCTCGCGGTCGCTTCTCGGAGTCACCTAGTGCAG” reads 12800 fluorescence intensity (a.u.). “CGCACACCACCGCCTACGTAGTAGCTCTGATCGGCGCTGTCGGAGTCACCTAGTGCAG”: the binding signal was 8250 fluorescence intensity (a.u.). As for “ATCCTCTCCCGCACCAGCTATAAACCGCCACACGCCCTCGCGGAGTCACCTAGTGCAG”, the binding signal is 8650 fluorescence intensity (a.u.). For the sequence “CGCCGGTACGTTTTCCCCGCCGCCGCCTTTCCGGCCGGCCCGGAGTCACCTAGTGCAG”, the binding signal was 8950 fluorescence intensity (a.u.).

Take “GCCGCTCACAGCCGTCTTCGCTTGCCCGCCGCCATCGCCACGGAGTCACCTAGTGCAG”: the binding signal was 17500 fluorescence intensity (a.u.).

On to “TCAGTCGCTTCCTCTCTTTATTATCACAGATTCACAGTCCCGGAGTCACCTAGTGCAG”, for which the binding signal was 8370 fluorescence intensity (a.u.). Regarding “ATACGAGCCAAAGACCGTTGACAAGCTAGTCAACAGTCATCGGAGTCACCTAGTGCAG”, the binding signal was 8910 fluorescence intensity (a.u.). The result for “CTGCTAGCCCGGTTAATCTACCAAAACCCGTCTTGATTTACGGAGTCACCTAGTGCAG” reads 9070 fluorescence intensity (a.u.). The result for “ATTTTTATACGGACTCTAAACTCTACTTTTAATTTTATTACGGAGTCACCTAGTGCAG” reads 8490 fluorescence intensity (a.u.). Regarding “TAGTGGGGAGGCGGTGGTGCTGCGGGGAGGGAGGGAGCACCGGAGTCACCTAGTGCAG”, the binding signal was 12800 fluorescence intensity (a.u.). As for “GTGCGTGGGGCGAAGGGAGGGGAAGAAGAAGAAGGAGAAGCGGAGTCACCTAGTGCAG”, the binding signal was 8080 fluorescence intensity (a.u.). With “CGGTAGGCGTACGTGGAGACCGGTGGAATTCGTCAAAACCCGGAGTCACCTAGTGCAG” the figure was 55000 fluorescence intensity (a.u.); with “ACCATGTAACGAGTAATCTTTTGACCTGTGCCACGTCATCCGGAGTCACCTAGTGCAG”, 9160 fluorescence intensity (a.u.).

In the case of “GTGCTCGATGCTCGATGCCCTCCTTTTCCGCCATCTTTTTCGGAGTCACCTAGTGCAG”, the binding signal was 10200 fluorescence intensity (a.u.). With “AATTCCCAAAATATACAGTTTTTGTTATTCAGATGTTTACCGGAGTCACCTAGTGCAG” the figure was 8130 fluorescence intensity (a.u.); with “CCTCTTTATTCCATTAGCTTTTTTCATCTTCTGCTCCATCCGGAGTCACCTAGTGCAG”, 10500 fluorescence intensity (a.u.); with “AATTTTGATAGATGTGGGATGTGTTGTAATTTGTAAATTTCGGAGTCACCTAGTGCAG”, 8270 fluorescence intensity (a.u.). The result for “CGCATATATATCTCTCTTTGCATCTGTACTCATCGAATCTCGGAGTCACCTAGTGCAG” reads 8640 fluorescence intensity (a.u.); that for “TTGAATTGAATTATTATGCTCATCGCTTTCGCATAACCTCCGGAGTCACCTAGTGCAG”, 8320 fluorescence intensity (a.u.); that for “GTTTTTTTTTTTTGGCGCAGGGAGTGGTGGCGTGGTGTGTCGGAGTCACCTAGTGCAG”, 8170 fluorescence intensity (a.u.). The result for “AACTCATCTGACAGTGATCCATCGTCCTTTTTCTTTGACTCGGAGTCACCTAGTGCAG” reads 10100 fluorescence intensity (a.u.). Turning to “AGAGGGGAGGGAGGAGGATTATGGTTTTTTTTCTCTAAAACGGAGTCACCTAGTGCAG”, the binding signal is 16700 fluorescence intensity (a.u.). With “GAAGCTTCGGGAGTGGTGGTGGGTTGCGGCCGTGCGGCTCCGGAGTCACCTAGTGCAG” the figure was 10900 fluorescence intensity (a.u.); with “GGCCTCGTCTCCTACCTCGCCGACCCCGACCCCGACCACGCGGAGTCACCTAGTGCAG”, 8440 fluorescence intensity (a.u.). In the case of “CATCTGCACGCATATATATCTGTAAACTCAGCGCGTTTTTCGGAGTCACCTAGTGCAG”, the binding signal is 8100 fluorescence intensity (a.u.). With “TCGGTTTTTACTGCTTCCATCAGACGTCGGTCTGTTTTCGCGGAGTCACCTAGTGCAG” the figure was 9470 fluorescence intensity (a.u.).

Turning to “ATTTGGTTTTATATGTTTGTGGAGTGATATATTTCGTATTCGGAGTCACCTAGTGCAG”, the binding signal is 8350 fluorescence intensity (a.u.). For the sequence “GGGGTGGTGGTGGTGGCGGCGGCAGTGTTGTTGGTCGCCGCGGAGTCACCTAGTGCAG”, the binding signal is 13500 fluorescence intensity (a.u.). With “GGGGAGGAATTATGGACTATTTGGATGGGCTTTTTTTACTCGGAGTCACCTAGTGCAG” the figure was 8030 fluorescence intensity (a.u.).

These data come from PMC7819943, “Rice protein-binding microarrays: a tool to detect cis-acting elements near promoter regions in rice”.
